Inconclusive results are not listed. The source made the active and inactive calls. The call rests on the fitted dose curve; in most records, active means well fitted inhibition curve with a large enough effect; inconclusive means small, poorly fitted or top-dose-only effect; inactive means flat fitted curve, though single readings scatter.
Experiments:
Assay in all cases: Cytotoxic Profiling of Annotated Libraries Using Quantitative High-Throughput Screening (AID 1296008); further: nearly all actives have a fitted effect of over 60% in size
Settings in all cases: Five cell lines viability, CellTiter-Glo ATP luminescence, 48-72 h; max response: active compounds read low
CRL-7250 = system: CRL-7250
Summary of the method: (§1)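 Cytotoxicity was measured as CellTiter-Glo ATP luminescence, read after 10 min at room temperature. Compound treatment of the cells lasted 48 or 72 hr at 37 degrees Celsius in a qHTS format.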

HEK293 = system: HEK293
Summary of the method: as §1

HaCat = system: HaCat
Summary of the method: as §1

KB-3-1 = system: KB-3-1
Summary of the method: as §1

NIH3T3 = system: NIH3T3
Summary of the method: as §1

Measured: max response
On the % scale 0 is the no-effect control and ±100 the full control effect.

C=C1CC[C@@H]2C(C)(C)CCC[C@@]2(C)[C@@H]1CC/C(=C/C(=O)OC)COC(C)=O
inactive: CRL-7250 -1.64% | HEK293 -16.3% | HaCat | KB-3-1 -9.17% | NIH3T3

O=C1C(Cl)=C(N2CCOCC2)C(=O)N1c1ccc(Cl)c(Cl)c1
inactive: CRL-7250 | HEK293 -3.24% | HaCat | KB-3-1 | NIH3T3

COc1cc(/C=C/C(=O)O[C@@H]2C[C@](O)(C(=O)O)C[C@@H](O)[C@H]2O)ccc1O
inactive: CRL-7250 -5.29% | HEK293 -0.759% | HaCat | KB-3-1 | NIH3T3 1.32%

CSCC1OC(n2cnc3c(=O)[nH]cnc32)C(O)C1O (stereo not given)
inactive: CRL-7250 -7.17% | HEK293 -2.06% | HaCat | KB-3-1 2.69% | NIH3T3

CC1=CC(=O)C(=C(C)C)CC2C(C)(O)CCC12O (stereo not given)
inactive: CRL-7250 | HEK293 -0.243% | HaCat | KB-3-1 8.8% | NIH3T3

C[C@@H]1O[C@@H](O[C@H]2[C@H](Oc3cc(O)c(C(=O)CCc4ccc(O)cc4)c(O)c3)O[C@H](CO)[C@@H](O)[C@@H]2O)[C@H](O)[C@H](O)[C@H]1O
inactive: CRL-7250 2.09% | HEK293 -1.52% | HaCat | KB-3-1 | NIH3T3

C[C@@H]1O[C@@H](O[C@H]2[C@H](O)[C@@H](O)[C@H](OC(=O)[C@]34CCC(C)(C)C[C@H]3C3=CCC5[C@@]6(C)CC[C@H](O[C@@H]7O[C@H](C(=O)O)[C@@H](O)[C@H](O)[C@H]7O)C(C)(C)C6CC[C@@]5(C)[C@]3(C)CC4)O[C@@H]2CO)[C@H](O)[C@H](O)[C@H]1O (stereo not given in full)
inactive: CRL-7250 | HEK293 -4.26% | HaCat | KB-3-1 -0.526% | NIH3T3 -1.98%

CCC(CC)CC1(C(=O)Nc2ccccc2SC(=O)C(C)C)CCCCC1
inactive: CRL-7250 | HEK293 -10.7% | HaCat -14% | KB-3-1 0.494% | NIH3T3

CCOC(=O)c1ccc(NC2CCCCC2)c(N)c1
inactive: CRL-7250 | HEK293 -10.7% | HaCat -10.7% | KB-3-1 -6.34% | NIH3T3

O=C(O)CCc1c(C(=O)O)[nH]c2cc(Cl)cc(Cl)c12
inactive: CRL-7250 -1.79% | HEK293 -7.05% | HaCat | KB-3-1 | NIH3T3

CC1(C)CC[C@]2(C(=O)O)CC[C@]3(C)C(=CCC4[C@@]5(C)C[C@@H](O)[C@H](O)[C@@](C)(CO)C5[C@H](O)C[C@]43C)[C@@H]2C1 (stereo not given in full)
inactive: CRL-7250 | HEK293 -6.35% | HaCat | KB-3-1 | NIH3T3 0.343%

CC1(C)CC[C@]2(C(=O)O[C@@H]3O[C@H](CO)[C@@H](O)[C@H](O)[C@H]3O)CC[C@]3(C)C(=CCC4[C@@]5(C)CC[C@H](O[C@@H]6O[C@H](C(=O)O)[C@@H](O[C@@H]7O[C@H](CO)[C@@H](O)[C@H](O)[C@H]7O)[C@H](O)[C@H]6O)C(C)(C)C5CC[C@]43C)C2C1 (stereo not given in full)
inactive: CRL-7250 -9.08% | HEK293 3.3% | HaCat | KB-3-1 | NIH3T3 3.38%

O=C(Cc1ccccc1)OC[C@H]1O[C@H](O[C@H]2O[C@H](CO)[C@@H](O)[C@H](O)[C@H]2O)[C@H](O)[C@@H](O)[C@@H]1O
inactive: CRL-7250 -5.14% | HEK293 4.52% | HaCat | KB-3-1 9.38% | NIH3T3 0.692%

Cc1c(NC(=O)N2CCOCC2)ccc2c1c1ccccc1n2C(C)C
inactive: CRL-7250 | HEK293 -7.57% | HaCat | KB-3-1 3.33% | NIH3T3 -1.53%

CC(=O)O[C@H]1C[C@@]2(C)[C@@H](CC[C@H]3[C@@]4(C)C=CC(=O)[C@@H](C)[C@@H]4[C@H](OC(C)=O)C(=O)[C@@]32C)/C1=C(\CCC=C(C)C)C(=O)O
inactive: CRL-7250 4.49% | HEK293 -0.998% | HaCat | KB-3-1 5.79% | NIH3T3 -2.17%

C/C=C(\C)C(=O)OC[C@H]1O[C@@H](O[C@H]2[C@@H](O[C@H]3O[C@H](CO)[C@@H](O)[C@H](O)[C@H]3O[C@@H]3O[C@H](CO)[C@@H](O)[C@H](O)[C@H]3O)O[C@H](COC(=O)/C(C)=C/C)[C@@H](O)[C@@H]2O)[C@H](O)[C@@H](O)[C@@H]1O
inactive: CRL-7250 | HEK293 -5.43% | HaCat | KB-3-1 -3.26% | NIH3T3 3.7%

Oc1ccccc1-c1cc(-c2ccccc2F)[nH]n1
inactive: CRL-7250 3.55% | HEK293 4.01% | HaCat | KB-3-1 -0.368% | NIH3T3 3.17%

— PubChem BioAssay (NCATS)
